Measurements taken from PMC5540273 (PLoS ONE, 2017).

Legend:
Settings in all cases: concentration: 1 μM, replicates: in singlicate; n = 1
[1] = system: JAK1(JH2domain-pseudokinase)
[2] = system: JAK2(JH1domain-catalytic)
[3] = system: JAK3(JH1domain-catalytic)
JNK1 = system: T1, JNK1
T1 construct: gene MAPK8

JNK2 = system: T2, JNK2
T2 construct: gene MAPK9

JNK3 = system: T3, JNK3
T3 construct: gene MAPK10

KIT-autoinhibited = system: KIT-autoinhibited
KIT = system: KIT
LATS1 = system: LATS1
LATS2 = system: LATS2
LCK = system: LCK
LIMK1 = system: LIMK1
LIMK2 = system: LIMK2
LKB1 = system: T4, LKB1
T4 construct: gene STK11

LOK = system: T5, LOK
T5 construct: gene STK10

LRRK2 = system: LRRK2
LTK = system: LTK
LYN = system: LYN
LZK = system: T6, LZK
T6 construct: gene MAP3K13

MAK = system: MAK
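Also: KINOMEscan kinase panel screen.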

| Structure (SMILES) | %Inh [1] [%] | %Inh [2] [%] | %Inh [3] [%] | %Inh (JNK1) [%] | %Inh (JNK2) [%] | %Inh (JNK3) [%] | %Inh (KIT-autoinhibited) [%] | %Inh (KIT) [%] | %Inh (LATS1) [%] | %Inh (LATS2) [%] | %Inh (LCK) [%] | %Inh (LIMK1) [%] | %Inh (LIMK2) [%] | %Inh (LKB1) [%] | %Inh (LOK) [%] | %Inh (LRRK2) [%] | %Inh (LTK) [%] | %Inh (LYN) [%] | %Inh (LZK) [%] | %Inh (MAK) [%] |
| --- | --- | --- | --- | --- | --- | --- | --- | --- | --- | --- | --- | --- | --- | --- | --- | --- | --- | --- | --- | --- |
| O=C(Nc1cccc(-c2nn3ccccc3c2-c2ccnc(Nc3cccc(F)c3)n2)c1)c1c(F)ccc(F)c1Cl [GSK357952] | 0 | 25 | 0 | 11 | 23 | 19 | 0 | 98.2 | 0 | 49 | 99.1 | 43 | 0 | 0 | 97.6 | 32 | 10 | 83 | 0 | 22 |
| Cl.NC(=O)c1cccc(Nc2nccc(Nc3ccc(Oc4c(Cl)cccc4Cl)c(Cl)c3)n2)c1 [GW659009] | 0 | 72 | 0 | 26 | 5 | 1 | 0 | 17 | 0 | 0 | 54 | 12 | 0 | 0 | 49 | 17 | 80 | 34 | 0 | 27 |
| COC(=O)Nc1nc2cc(Oc3ccc(NC(=O)Nc4cc(C(F)(F)F)ccc4F)cn3)ccc2[nH]1.Cl.Cl [GW681170] | 0 | 30 | 0 | 0 | 62 | 0 | 1 | 100 | 0 | 8 | 92.9 | 0 | 0 | 11 | 99.8 | 22 | 47 | 36 | 21 | 0 |
| O=C(Nc1n[nH]c2nc(-c3ccc(O)cc3)ccc12)C1CC1 [SB-710363] | 33 | 53 | 62 | 25 | 13 | 2 | 0 | 12 | 17 | 10 | 24 | 2 | 0 | 9 | 27 | 0 | 58 | 23 | 0 | 90.7 |
| Cl.Cl.NCC(NCc1ccc(-c2ccnc3[nH]ccc23)s1)c1ccccc1 (stereo not shown) [GSK1321565] | 0 | 96.9 | 100 | 24 | 14 | 4 | 0 | 25 | 62 | 95 | 16 | 0 | 20 | 82 | 29 | 10 | 31 | 0 | 40 | 0 |
| CC(=O)Nc1nc2cnc(Nc3cc(NC(=O)c4cccc(C5(C#N)CC5)c4Cl)ccc3C)nc2s1 | 9 | 0 | 0 | 0 | 0 | 0 | 0 | 99.8 | 26 | 0 | 91.1 | 0 | 0 | 0 | 54 | 0 | 0 | 79 | 6 | 0 |
| O=C(Nc1cccc(-c2nn3ncccc3c2-c2ccnc(Nc3ccccc3)n2)c1)c1c(F)cccc1F [GSK198271] | 0 | 2 | 0 | 31 | 56 | 21 | 20 | 100 | 0 | 0 | 99.3 | 75 | 0 | 3 | 99 | 0 | 0 | 99.4 | 0 | 19 |
| C[C@@H](Oc1cc(-n2cnc3cc(-c4ccnc(NCCS(C)(=O)=O)c4)ccc32)sc1C(N)=O)c1ccccc1Cl [GSK907232] | 0 | 50 | 66 | 0 | 10 | 1 | 0 | 80 | 0 | 0 | 67 | 0 | 4 | 0 | 99.1 | 44 | 0 | 0 | 0 | 0 |
| CC(C)(C)c1ccc2nccc(Nc3cccc(O)c3)c2c1 [GW856795] | 0 | 36 | 35 | 32 | 23 | 15 | 9 | 26 | 10 | 0 | 85 | 0 | 1 | 29 | 0 | 36 | 18 | 22 | 0 | 40 |
| COc1cc(Nc2nccc(N3CCC(NC(=O)Nc4cccc(C(C)=O)c4)C3)n2)cc(OC)c1OC (stereo not shown) [GSK1379753] | 11 | 91.4 | 0 | 41 | 29 | 49 | 0 | 86 | 0 | 0 | 15 | 51 | 43 | 0 | 20 | 0 | 100 | 60 | 0 | 30 |
| c1ccc(Oc2ccc(Nc3ccnc4cc(-c5ccc(CNCCN6CCOCC6)o5)ccc34)cc2)nc1 [GW567145] | 0 | 7 | 0 | 18 | 2 | 0 | 4 | 79 | 8 | 0 | 78 | 0 | 0 | 20 | 30 | 20 | 0 | 28 | 32 | 0 |
| CN1CCN(Cc2cccc(-c3ccc4c(Nc5ccc(Oc6ccccc6)cc5)ccnc4c3)c2)CC1 [GW578342] | 0 | 0 | 0 | 0 | 0 | 0 | 11 | 93.7 | 10 | 0 | 95.2 | 0 | 0 | 12 | 21 | 0 | 38 | 58 | 0 | 27 |
| COc1ccc(CNC(=O)NC2CCN(c3ccnc(Nc4ccc(F)cc4)n3)CC2)cc1 [GSK1379788] | 0 | 9 | 0 | 11 | 5 | 0 | 0 | 19 | 7 | 8 | 8 | 0 | 0 | 4 | 0 | 0 | 1 | 0 | 25 | 24 |
| FC(F)(F)c1ccc(/C=C/c2cncnc2Nc2ccc3[nH]c(Cc4ccccc4)nc3c2)cc1 [GW709199] | 2 | 65 | 0 | 0 | 0 | 0 | 0 | 0 | 19 | 0 | 9 | 0 | 0 | 0 | 13 | 0 | 0 | 1 | 0 | 18 |
| O=C(Nc1cccc(Oc2ccc3nc(NC(=O)C4CC4)cn3n2)c1)c1ccccc1C(F)(F)F | 7 | 43 | 29 | 0 | 0 | 0 | 91.5 | 100 | 0 | 0 | 72 | 6 | 7 | 0 | 95.1 | 0 | 39 | 57 | 0 | 0 |
| O=C(Nc1cccc(-c2nn3ccccc3c2-c2ccnc(Nc3cccc(C(F)(F)F)c3)n2)c1)c1c(F)cccc1F [GSK292658] | 0 | 26 | 0 | 3 | 0 | 0 | 0 | 94.6 | 0 | 6 | 95.2 | 0 | 5 | 0 | 80 | 1 | 3 | 72 | 0 | 25 |
| CN(c1ccc(NC(=O)Nc2cc(C(F)(F)F)ccc2F)cc1)c1ccnc(Nc2ccc(S(N)(=O)=O)cc2)n1 [GW809893] | 16 | 94.7 | 51 | 8 | 51 | 0 | 16 | 99.5 | 0 | 0 | 99.6 | 89 | 84 | 0 | 100 | 72 | 95.7 | 96.4 | 0 | 95.7 |
| Cc1ccc(F)c(C(=O)Nc2cccc(-c3nn4ccccc4c3-c3ccnc(Nc4cccc(F)c4)n3)c2)c1F [GSK361061] | 0 | 8 | 0 | 29 | 38 | 25 | 2 | 99.4 | 1 | 23 | 97.1 | 33 | 15 | 0 | 98.5 | 6 | 9 | 73 | 0 | 0 |
| CNC(=O)c1ccccc1Nc1nc(Nc2ccc(N3CCOCC3)cc2)ncc1Cl.Cl [GSK1576028] | 99.9 | 99 | 100 | 100 | 100 | 100 | 10 | 92.4 | 32 | 92.1 | 99.6 | 46 | 30 | 51 | 96.4 | 92.7 | 100 | 92.6 | 89 | 11 |
| Cc1occc1-c1ncc(OC[C@@H](N)Cc2c[nH]c3ccccc23)cc1-c1ccc2[nH]nc(C)c2c1.O=C(O)C(F)(F)F [GSK682037] | 0 | 5 | 0 | 24 | 55 | 12 | 0 | 21 | 93.9 | 94.8 | 98.2 | 0 | 0 | 0 | 85 | 23 | 42 | 39 | 0 | 3 |
